# Test results from PubChem BioAssay (NCATS).
# A number with no mark means an inactive call. Results filed as inconclusive are left out. Calls of active or inactive are those of the source. Unless noted, calls come from the whole dose curve; as a rule, active = well fitted curve in either direction with a large enough effect (not every such curve was filed as active); inconclusive = small, poorly fitted or top-dose-only effect, or another doubt; inactive = flat fitted curve, though single readings scatter.
# What was measured:
# [1] = biological target: Lysosomal acid glucosylceramidase (Homo sapiens) (UniProt P04062); experiment: Glucocerebrosidase-p2 (AID 348; in the data active = potency below about 10 µM; note: potency is the fitted concentration of half-maximal effect); settings: purified GBA, blue fluorogenic substrate, 40 min
# Lysosomal acid glucosylceramidase (Homo sapiens), sequence (P04062 whole entry, looked up): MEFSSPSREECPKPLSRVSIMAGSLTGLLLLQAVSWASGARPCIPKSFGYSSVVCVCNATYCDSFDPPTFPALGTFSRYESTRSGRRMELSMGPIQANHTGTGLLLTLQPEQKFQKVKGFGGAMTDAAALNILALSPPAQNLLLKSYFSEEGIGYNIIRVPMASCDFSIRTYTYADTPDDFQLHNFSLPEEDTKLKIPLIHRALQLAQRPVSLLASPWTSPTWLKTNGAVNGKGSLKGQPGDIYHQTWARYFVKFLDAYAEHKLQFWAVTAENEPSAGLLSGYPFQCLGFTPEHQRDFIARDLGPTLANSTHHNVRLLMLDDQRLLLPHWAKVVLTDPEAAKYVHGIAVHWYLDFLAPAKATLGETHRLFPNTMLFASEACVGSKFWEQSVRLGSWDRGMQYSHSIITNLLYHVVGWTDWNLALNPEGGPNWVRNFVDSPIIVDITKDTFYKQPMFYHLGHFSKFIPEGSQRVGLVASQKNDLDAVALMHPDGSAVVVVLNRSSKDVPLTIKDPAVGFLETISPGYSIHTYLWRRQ
# Summary of the method: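 Normal human glucocerebrosidase (0.2 nM) with blue fluorogenic substrate (80 uM final) in citrate/phosphate pH 5.9 with 10mM sodium taurocholate, 0.01% tween-20; 40 min RT, NaOH/glycine stop; fluorescence Ex 365/Em 440; AC50 from a titration from 0.6 nM upwards.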
# [2] = AP1 Signaling Pathway (AID 357); settings: ME-180 AP-1-bla reporter, EGF-induced, beta-lactamase ratio, 5 h; at 7.69 µM (top of the series) unless noted;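 note: ME-180 reporter cells stimulated with EGF at its EC50 level; % is set by controls: 0 for no effect and ±100 for the full control effect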
# Summary of the method: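 Titration-series screen for positive or negative modulators of EC50 EGF-induced signaling in ME-180 cells carrying an AP-1-driven beta-lactamase reporter. After 5 hours at 37 degrees Celsius, CCF4 460nm/530nm emission ratio gave %Activity; AC50 values derived.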
# [3] = Stat Signaling Pathway (AID 446); settings: ME-180 (cervical carcinoma) SIE beta-lactamase reporter, IL-6 stimulated, 5 h; at 7.69 µM (top of the series) unless noted;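 note: ME-180 cervical cancer cells given 40 pM IL-6 alongside compound; SIE-controlled beta-lactamase reporter measured as 460/530 nm FRET emission ratio; % is set by controls: 0 for no effect and ±100 for the full control effect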
# Summary of the method: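 Compound effects on IL-6-induced STAT reporter activity were measured in ME-180 cells. After overnight culture, cells were co-treated with 40 pM IL-6 for 5 hrs before beta-lactamase substrate loading at room temperature.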
# [4] = biological target: Glucocorticoid receptor (Homo sapiens) (UniProt P04150); experiment: GR-GFP Redistribution (AID 450;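 active = compounds whose dose series gives a full or clear partial fitted curve of increased nuclear translocation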; note: potency is the fitted concentration of half-maximal effect); settings: U2OS GR-GFP nuclear translocation, laser cytometry, 2 h
# Glucocorticoid receptor (Homo sapiens), sequence (P04150 whole entry, looked up, the tested form may be a part): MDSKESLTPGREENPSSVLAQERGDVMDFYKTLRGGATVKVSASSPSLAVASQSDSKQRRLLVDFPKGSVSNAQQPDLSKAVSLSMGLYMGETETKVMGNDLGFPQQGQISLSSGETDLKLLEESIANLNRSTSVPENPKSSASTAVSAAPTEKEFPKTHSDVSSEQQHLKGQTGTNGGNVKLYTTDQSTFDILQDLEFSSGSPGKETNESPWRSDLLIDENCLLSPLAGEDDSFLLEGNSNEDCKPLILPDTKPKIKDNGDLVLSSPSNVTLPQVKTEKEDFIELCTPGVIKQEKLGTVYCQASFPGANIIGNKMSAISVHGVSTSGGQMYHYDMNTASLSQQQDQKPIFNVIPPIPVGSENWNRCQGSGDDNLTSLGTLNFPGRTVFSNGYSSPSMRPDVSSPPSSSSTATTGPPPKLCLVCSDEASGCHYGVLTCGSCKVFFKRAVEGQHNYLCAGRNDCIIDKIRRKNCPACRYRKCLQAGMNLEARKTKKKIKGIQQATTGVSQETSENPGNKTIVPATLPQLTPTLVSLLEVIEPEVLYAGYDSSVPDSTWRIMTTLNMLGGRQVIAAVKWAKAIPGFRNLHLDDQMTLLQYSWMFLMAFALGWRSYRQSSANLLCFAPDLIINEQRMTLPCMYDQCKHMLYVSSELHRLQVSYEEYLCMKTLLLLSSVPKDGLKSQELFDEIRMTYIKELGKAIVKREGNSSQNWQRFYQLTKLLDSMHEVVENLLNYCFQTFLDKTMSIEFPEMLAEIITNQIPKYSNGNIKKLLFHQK
# [5] = biological target: Glucocorticoid receptor (Homo sapiens) (UniProt P04150); experiment: GR-EFC Redistribution (AID 451; calls by dose curve; note: potency is the fitted concentration of half-maximal effect); settings: CHO-K1 GR-EFC translocation, beta-gal luminescence, 2 h
# Summary of the method: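 CHO-K1 cells expressing nuclear EA and GR-ED fragments of b-gal; compounds titrated up to 46 uM final, 2 h at 37 C. GR nuclear translocation read as complemented b-gal luminescence after 1 h RT detection.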
# [6] = biological target: Mitogen-activated protein kinase 10 (Mus musculus) (UniProt Q61831); experiment: JNK3 AlphaScreen Assay (AID 530); settings: JNK3 lysate, c-Jun phosphorylation; series mostly up to 11.4 µM;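 note: kinase came from lysate of stimulated human HepG2 cells; signal reports phosphorylation of biotinylated GST-cJun 1-79 at Ser73 with 10 µM ATP; % is set by controls: 0 for no effect and ±100 for the full control effect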
# Summary of the method: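 HepG2 lysate (IL-1b/TNFa pre-activated) + biotin-GST-cJun 1-79 + anti-pSer73 cJun; cpd titration, 15 min RT; ATP 10 uM start; Tris pH 7.6, MgCl2, DTT, vanadate; beads in EDTA buffer; AlphaScreen.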
# [7] = biological target: 3',5'-cyclic-AMP phosphodiesterase 4B (Homo sapiens) (UniProt Q07343); experiment: qHTS Assay for Inhibitors of PDE-IV (AID 607; active = well fitted activation curve with a large enough effect in the main read-out, with a control signal flat, not every such curve was filed as active; note: % of control where 0% means no effect); settings: HEK293 ACTOne CNG channel cells, membrane potential fluorescence; series mostly up to 22.9 µM
# 3',5'-cyclic-AMP phosphodiesterase 4B (Homo sapiens), sequence (Q07343 whole entry, looked up): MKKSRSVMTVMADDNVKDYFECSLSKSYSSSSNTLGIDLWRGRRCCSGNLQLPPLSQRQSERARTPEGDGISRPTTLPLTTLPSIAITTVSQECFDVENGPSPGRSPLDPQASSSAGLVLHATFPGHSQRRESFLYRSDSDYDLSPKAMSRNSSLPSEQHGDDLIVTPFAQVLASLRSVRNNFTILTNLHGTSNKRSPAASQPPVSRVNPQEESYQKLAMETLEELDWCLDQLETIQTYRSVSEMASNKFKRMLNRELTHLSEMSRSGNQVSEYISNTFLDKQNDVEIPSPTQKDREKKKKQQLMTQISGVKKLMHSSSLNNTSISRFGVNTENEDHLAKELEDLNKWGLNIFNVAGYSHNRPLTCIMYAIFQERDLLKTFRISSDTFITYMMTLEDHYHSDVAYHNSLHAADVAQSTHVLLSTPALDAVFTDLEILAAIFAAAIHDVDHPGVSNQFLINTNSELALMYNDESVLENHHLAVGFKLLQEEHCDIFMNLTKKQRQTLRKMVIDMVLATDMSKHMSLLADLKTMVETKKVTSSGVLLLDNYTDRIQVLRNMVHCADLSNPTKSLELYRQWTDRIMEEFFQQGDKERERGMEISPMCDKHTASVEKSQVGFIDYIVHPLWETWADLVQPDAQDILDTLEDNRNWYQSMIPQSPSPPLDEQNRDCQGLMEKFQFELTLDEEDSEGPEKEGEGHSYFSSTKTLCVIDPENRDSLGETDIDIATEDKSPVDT
# Summary of the method: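 ACTOne HEK293 cells carry a modified cAMP-gated CNG channel and express endogenous PDE4; plated 1000 cells/well, compounds up to 22.9 uM final. Membrane-potential dye fluorescence (ex 535/em 590) was read; parental cells received 10 uM forskolin + 100 uM RO 20-1724.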
# [8] = biological target: Ubiquitin carboxyl-terminal hydrolase 1 (Homo sapiens) (UniProt O94782); experiment: Inhibitors of USP1/UAF1: Pilot qHTS (AID 504865; active = well fitted curve in the direction sought with a large enough effect; an effect the other way counts as inactive or inconclusive;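 note: rhodamine fluorescence freed from ubiquitin-rhodamine substrate followed over time; top concentration of the series differs between compounds; % is set by controls: 0 for no effect and ±100 for the full control effect; nearly all actives have a fitted effect of over 35% in size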); settings: purified USP1/UAF1, Ub-rhodamine cleavage fluorescence; series mostly up to 114 µM
# Ubiquitin carboxyl-terminal hydrolase 1 (Homo sapiens), sequence (O94782 whole entry, looked up): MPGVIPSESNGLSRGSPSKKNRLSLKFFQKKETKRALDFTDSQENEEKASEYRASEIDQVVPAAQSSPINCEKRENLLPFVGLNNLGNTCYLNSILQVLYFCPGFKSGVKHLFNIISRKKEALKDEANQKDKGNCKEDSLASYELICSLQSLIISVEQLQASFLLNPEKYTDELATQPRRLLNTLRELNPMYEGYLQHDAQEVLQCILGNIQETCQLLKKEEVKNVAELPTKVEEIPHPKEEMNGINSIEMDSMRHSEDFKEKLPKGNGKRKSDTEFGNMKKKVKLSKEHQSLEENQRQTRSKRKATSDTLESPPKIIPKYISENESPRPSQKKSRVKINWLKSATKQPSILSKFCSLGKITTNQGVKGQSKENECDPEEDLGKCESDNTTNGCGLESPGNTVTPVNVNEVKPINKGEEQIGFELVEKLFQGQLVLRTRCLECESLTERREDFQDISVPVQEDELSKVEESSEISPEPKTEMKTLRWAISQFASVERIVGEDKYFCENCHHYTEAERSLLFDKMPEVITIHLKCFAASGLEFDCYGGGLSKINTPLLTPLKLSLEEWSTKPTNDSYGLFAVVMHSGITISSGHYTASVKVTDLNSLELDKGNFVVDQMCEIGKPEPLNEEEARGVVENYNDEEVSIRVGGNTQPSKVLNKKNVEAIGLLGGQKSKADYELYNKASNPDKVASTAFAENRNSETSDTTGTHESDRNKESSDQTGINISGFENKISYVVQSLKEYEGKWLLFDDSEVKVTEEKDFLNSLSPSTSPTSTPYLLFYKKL
# Summary of the method: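 USP1/UAF1 complex (1nM) preincubated with compound 15 min at room temperature, then Ub-Rho substrate (150nM final) added. Fluorescence read kinetically at 480/540 nm, 6 reads every 60 seconds. Buffer: 50mM HEPES pH 7.8, 0.5mM EDTA, 0.1 mg/ml BSA, 1mM TCEP, 0.01% Tween-20.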
# [9] = NFAT Signaling Pathway (AID 444); settings: Jurkat NFAT-bla M1, carbachol, beta-lactamase ratio, 5 h; at 7.69 µM (top of the series) unless noted;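 note: carbachol stimulus at about its EC50 of 1 µM final; % is set by controls: 0 for no effect and ±100 for the full control effect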
# Summary of the method: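 Jurkat cells with NFAT-driven β-lactamase reporter and co-expressed M1 receptor, stimulated with carbachol (final 1 uM, ~EC50), compound titration, 5 h at 37 °C. CCF4 loaded 1 h at RT; 460/530 nm ratio gave %activity and AC50.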
# [10] = biological target: Cytochrome P450 3A4 (Homo sapiens) (UniProt P08684); experiment: qHTS Assay for Activators of Cytochrome P450 3A4 (AID 885; active = well fitted curve in the direction sought with a large enough effect; an effect the other way counts as inactive or inconclusive; note: nearly all actives have a fitted effect of over 65% in size; note: potency is the fitted concentration of half-maximal effect); settings: recombinant CYP3A4, Luciferin-PPXE luminescence, 60 min; series mostly up to 11.4 µM
# Cytochrome P450 3A4 (Homo sapiens), sequence (P08684 whole entry, looked up): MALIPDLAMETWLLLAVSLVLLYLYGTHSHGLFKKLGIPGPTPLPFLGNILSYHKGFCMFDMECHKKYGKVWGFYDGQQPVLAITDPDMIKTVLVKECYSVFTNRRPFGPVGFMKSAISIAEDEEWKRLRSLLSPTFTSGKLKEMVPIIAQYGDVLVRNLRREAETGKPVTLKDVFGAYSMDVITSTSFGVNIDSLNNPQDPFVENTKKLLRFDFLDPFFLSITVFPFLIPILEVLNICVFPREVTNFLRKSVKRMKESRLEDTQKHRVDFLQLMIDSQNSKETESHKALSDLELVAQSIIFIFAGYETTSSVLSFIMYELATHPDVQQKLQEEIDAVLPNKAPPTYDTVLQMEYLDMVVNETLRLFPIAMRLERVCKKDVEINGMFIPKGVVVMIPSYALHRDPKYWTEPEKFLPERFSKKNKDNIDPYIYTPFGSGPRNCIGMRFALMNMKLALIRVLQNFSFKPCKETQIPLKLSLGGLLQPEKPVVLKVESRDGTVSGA
# Summary of the method: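 CYP3A4 activity: Luciferin-PPXE O-dealkylation, 25uM substrate, 200mM KPO4, RT throughout. Read-out is luciferase luminescence; higher values reflect activation.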
# [11] = biological target: Cytochrome P450 2D6 (Homo sapiens) (UniProt P10635); experiment: qHTS Assay for Inhibitors and Substrates of Cytochrome P450 2D6 (AID 891; active = well fitted curve in the direction sought with a large enough effect; an effect the other way counts as inactive or inconclusive; note: potency is the fitted concentration of half-maximal effect; nearly all actives have a fitted effect of over 60% in size); settings: recombinant CYP2D6, luciferin-ME EGE luminescence; series mostly up to 11.4 µM
# Cytochrome P450 2D6 (Homo sapiens), sequence (P10635 whole entry, looked up): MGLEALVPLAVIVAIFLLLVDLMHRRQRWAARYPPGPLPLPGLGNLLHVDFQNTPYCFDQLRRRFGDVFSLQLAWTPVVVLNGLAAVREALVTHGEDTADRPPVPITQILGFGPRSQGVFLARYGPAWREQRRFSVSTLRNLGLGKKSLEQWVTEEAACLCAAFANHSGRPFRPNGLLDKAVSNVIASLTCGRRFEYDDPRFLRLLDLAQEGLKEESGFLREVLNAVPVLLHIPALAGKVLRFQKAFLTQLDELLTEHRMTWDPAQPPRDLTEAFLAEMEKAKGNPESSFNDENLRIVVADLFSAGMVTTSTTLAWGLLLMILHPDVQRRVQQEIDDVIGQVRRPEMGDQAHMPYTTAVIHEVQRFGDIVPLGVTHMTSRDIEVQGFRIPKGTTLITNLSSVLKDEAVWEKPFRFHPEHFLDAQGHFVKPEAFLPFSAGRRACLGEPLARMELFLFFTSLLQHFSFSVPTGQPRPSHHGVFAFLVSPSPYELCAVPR
# Summary of the method: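 Luminescent read-out of luciferin formed by 5 nM human CYP2D6 demethylating 30 uM Luciferin-ME EGE (Km level) over 60 min at room temperature after NADPH regeneration addition. Data normalized to full inhibition by 1.43 uM quinidine.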
Structure (SMILES),Potency [1],"activity change, negative = inhibition [2]","activity, negative = inhibition [3]",Potency [4],Potency [5],Potency [6],Potency [7],Potency [8],"activity change, negative = inhibition [9]",Potency [10],Potency [11]
COc1ccccc1-c1nc(NCCc2cnc[nH]2)c2ccccc2n1,> 11.4 µM,17.1%,22.8%,> 46 µM,> 46 µM,inactive,inactive,inactive,–,–,–
C[C@H]1CCCC=CC2C[C@H](OC(=O)CN(C)C)C[C@@H]2[C@@H](O)/C=C\C(=O)O1 (stereo not given in full),> 11.4 µM,-7.78%,–,> 46 µM,> 9.22 µM,inactive,inactive,–,29.7%,3.98 µM (active),–
CC(C)(C)C1CCC2(CC1)CCN(CCCN1CCOCC1)CC2,> 11.4 µM,11.9%,-3.69%,> 46 µM,> 9.22 µM,inactive,–,–,–,–,–
CC(NC(=O)c1ccccc1)(C(=O)O)C(=O)O,> 11.4 µM,2.23%,14.4%,> 46 µM,> 9.22 µM,inactive,inactive,–,–,–,–
O=C(O)CCc1ccc(-c2ccccc2)[nH]1,> 11.4 µM,2.27%,1.73%,> 46 µM,> 9.22 µM,inactive,inactive,–,–,–,–
CC(=O)NC1=C(OS(=O)(=O)c2ccc(C)cc2)CN(C)C1=O,> 11.4 µM,24.1%,-10.5%,> 46 µM,> 9.22 µM,inactive,inactive,–,–,–,–
C[C@H](CCC(=O)O)[C@H]1CC[C@@H]2[C@H]3CC[C@H]4C[C@H](O)CC[C@@]4(C)[C@@H]3CC[C@@]21C,> 11.4 µM,17.2%,-10%,> 46 µM,> 9.22 µM,inactive,inactive,–,–,–,–
NCCSCc1ccccc1Cl,> 11.4 µM,1.67%,–,> 46 µM,> 9.22 µM,inactive,inactive,–,-5.94%,inactive,3.16 µM (active)
O[C@@H](c1cc(-c2ccccc2)nc2c1ccc1ccccc12)[C@@H]1CCCCN1,> 11.4 µM,-3.12%,9.42%,> 46 µM,> 9.22 µM,inactive,–,–,–,–,–
COc1ccc(C[C@H](O)CN2CCOCC2)cc1,> 11.4 µM,-3.04%,9.2%,> 46 µM,> 9.22 µM,inactive,inactive,–,–,–,–
CN(C)CCC[C@@H]1c2ccccc2Oc2ccc(C(F)(F)F)cc21,> 11.4 µM,21.1%,4.88%,> 46 µM,> 9.22 µM,inactive,inactive,–,–,–,–
O=C(O)CCC(=O)c1ccc[nH]1,> 11.4 µM,-0.936%,3.5%,> 46 µM,> 9.22 µM,inactive,inactive,–,–,–,–
CN1CCC[C@@H]1c1cccnc1.O=C(O)c1ccccc1O.O=C([OH2+])c1ccccc1O.O=C([OH2+])c1ccccc1O.O=C([OH2+])c1ccccc1O.[Cu],> 11.4 µM,0.0867%,–,–,–,inactive,inactive,–,-1.52%,–,–
O=C(O)c1ccc(N[C@H](c2ccccc2)c2ccc3cccnc3c2O)cc1,> 11.4 µM,-0.822%,-17%,> 46 µM,> 9.22 µM,inactive,inactive,–,–,–,–
Cc1cccc(C(=O)O)c1C[C@H]1NCC[C@H]2c3ccccc3N[C@@H]12,> 11.4 µM,29.4%,4.38%,> 46 µM,> 9.22 µM,inactive,inactive,–,–,–,–
